# Source: PubChem BioAssay (several laboratories)
# In the library only some 2.8% were active in any assay of this set; here they are far more common.
# EBV LMP1 NFkB: inhibitors of Epstein-Barr LMP1-induced NF-kappaB reporter. LMP1-induced NF-kappaB luciferase reporter cells, luminescence. inhibition, % at 12.5 µM. hit rate 0.69% among 350,000; in the data active means inhibition above about 41%
# Peg3 prom inh: reduces Peg3 promoter-driven luciferase expression in HeLa; AID 588405; inhibition, % at 20 µM; hit rate 1.7% among 360,000; HeLa PEG-Prom luciferase reporter, luminescence, overnight;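 active means inhibition of at least 50% at 20 µM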
# PAX8 reporter: PAX8 transcriptional activity inhibition; RMG-I TPO-luciferase reporter, SteadyGlo, 24 h; inhibition, % at 12.6 µM; hit rate 1.2% among 360,000; AID 652154;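 active means mean replicate inhibition at least 60% with every replicate also reaching 60%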;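 further: luciferase light reporting Pax8 driven TPO promoter activity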
# HIF-2a inh: HIF-2a inhibition; inhibition, % at 18.8 µM; hit rate 0.72% among 360,000; 786-0 RCC cells HIF-2a reporter, luciferase luminescence, overnight; AID 624352;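 active means inhibition of the luminescence signal of 40% or more relative to plate controls, in a single-dose primary screen at 18.75 µM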
# TRPM1 prom inh: MITF TRPM1 promoter inhibition in SK-MEL-5 cells; SK-MEL-5 TRPM1 promoter luciferase, 24 h; inhibition, % at 12.5 µM; hit rate 0.83% among 330,000;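 active means mean inhibition across replicates of 60% or more, whatever share of single replicates reaches that level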
# Shn3 3UTR inh: reduces Shn3 3'UTR luciferase signal in osteoblasts | hit rate 0.52% among 360,000 | Clone20 osteoblast Shn3 3'UTR firefly luciferase, 24 h | inhibition, % at 12.5 µM;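 active means mean inhibition of at least 75% with every replicate also reaching 75%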
# Numbers stand for hits; - = inactive; ? = inconclusive; . = no result shown.
SMILES,EBV LMP1 NFkB,Peg3 prom inh,PAX8 reporter,HIF-2a inh,TRPM1 prom inh,Shn3 3UTR inh
Nc1ccc(C(=O)NN2C(=O)[C@H](Cl)C2c2ccc(Cl)cc2)cc1 (some centres undefined),-,102,-,-,81,99
Cn1cc(Br)c(C(=O)Nc2sc3c(c2C#N)CCC3)n1,.,-,-,-,.,-
CCCN1Cc2cccc(C(=O)N3CCN(c4cc(Cl)ccc4C)CC3)c2C1=O,-,-,.,-,.,-
Cc1ccc(C)c(Cn2c3ccccc3c3cnn(CC(=O)NCCCN4CCCCC4)c(=O)c32)c1,-,86,-,-,?,-
CC(=O)NC(c1cc(Cl)c2cccnc2c1O)C(C)C (centres undefined),-,-,-,-,-,86
O=C(C[C@@H]1C[C@@H]2c3cc(NC(=O)C4CCOCC4)ccc3O[C@@H]2[C@H](CO)O1)NCC1CC1,.,.,-,.,.,.
Cc1cc(Cl)c2oc(C(=O)N3CCN(c4ccncc4)CC3)c(C)c2c1,-,92,-,-,-,-
COC(=O)c1ccc(C(=O)OC)c(NC(=O)CN2CCN(c3ccccc3)CC2)c1,-,-,.,-,-,-
C[C@H]1CN([C@@H](C)CO)C(=O)c2c(c3ccccc3n2C)-c2ccccc2CO[C@H]1CN(C)C(=O)Nc1ccnc(N2CCOCC2)c1,.,.,-,.,.,.
CN1C(=O)c2cc(NC(=O)Nc3ccccc3F)ccc2OC[C@H]2O[C@@H](CC(=O)O)CC[C@H]21,.,.,-,.,.,.
Cc1noc(C)c1NC(=O)N(C)C[C@H]1Oc2cc(C#CCC(C)C)ccc2S(=O)(=O)N([C@@H](C)CO)C[C@@H]1C,.,.,-,.,.,.
O=C1CSC(=S)N1Cc1ccccc1,42,-,-,-,.,-
O=C(Cc1ccccn1)NCC[C@H]1CC[C@H](NC(=O)Nc2ccc(F)cc2)[C@H](CO)O1,.,.,-,.,.,.
Cn1cc(S(=O)(=O)N2CCc3ccccc32)cc1C(=O)NC(C)(C)C,-,-,-,-,-,89
C[C@@H]1CN([C@H](C)CO)C(=O)c2cc(NC(=O)Nc3ccc(C(F)(F)F)cc3)ccc2O[C@@H](C)CCCCO[C@H]1CN(C)C(=O)NC1CCCCC1,.,.,96.4,.,.,.
C[C@@H]1CN([C@H](C)CO)C(=O)Cc2cc(NC(=O)Cc3cn(C)c4ccccc34)ccc2O[C@@H]1CN(C)S(C)(=O)=O,.,.,-,.,.,.
CCNS(=O)(=O)c1ccc(CCC(=O)NCc2cccnc2)cc1,-,-,-,-,-,-
COc1cnn(-c2ccc(C)cc2)c(=O)c1SCc1ccccc1,47.3,-,.,-,-,-
CN1CCN(C(c2ccccn2)c2cc(Cl)c3cccnc3c2O)CC1 (centres undefined),-,-,-,-,-,-
O=C(c1ccccc1F)N1CC[C@@H]2[C@H](CO)Nc3ccc(C#Cc4ccccc4F)cc3[C@@H]21,.,.,-,.,.,.
Cc1cc[n+](-c2[nH]c(=O)sc2/C=N/N=C(\[O-])c2ccncc2)cc1,70,-,-,-,-,-
C=C1C(=O)OC2C1C(OC(=O)C(C)=CC)CC(=C)C1C(O)C3OC3(C)C21O (centres undefined),-,-,-,-,-,-
CN(C)C1=NC[C@H](Cc2ccccc2)N1CCCC1CCCCC1,-,-,-,-,-,-
COCC(=O)N[C@H]1CC[C@H](CC(=O)NCc2ccc(Cl)cc2)O[C@H]1CO,.,.,-,.,.,.
Cc1ccnc2ccc(SC(F)(F)F)cc12,-,-,87,-,-,-
SMILES,EBV LMP1 NFkB,Peg3 prom inh,PAX8 reporter,HIF-2a inh,TRPM1 prom inh,Shn3 3UTR inh
O=c1c2c3c(sc2ncn1/N=C/c1ccc([N+](=O)[O-])o1)CCCC3,-,-,.,-,82,-
COc1ccccc1Cc1c(-c2ccco2)nc2c(C)cc(Br)cn12,.,98,.,93,.,94
O=C(C[C@@H]1C[C@@H]2c3cc(NC(=O)CC4CC4)ccc3O[C@@H]2[C@H](CO)O1)NCCc1ccccc1,.,.,-,.,.,.
COc1ccc(-c2sc(Nc3ccccc3)n[n+]2-c2ccccc2)cc1Br,-,-,-,-,-,-
CCCNC(=O)C1(C)CCN(C(=O)c2ccccc2F)C1 (centres undefined),.,-,-,-,.,-
Nc1ccc(C(=O)N2CCCC2)cc1,-,-,.,-,-,-
COc1ccc2c3c(n(C)c2c1)[C@H](CO)N(CC1CCOCC1)CC31CCN(C(=O)CN(C)C)CC1,.,.,-,.,.,.
C[C@H](CO)N1C[C@H](C)[C@@H](CN(C)C(=O)CN(C)C)Oc2cc(C#CCC3CCCC3)ccc2S1(=O)=O,.,.,-,.,.,.
Cc1noc(C)c1S(=O)(=O)N(C)C[C@H]1OCCCC[C@H](C)Oc2ccc(NC(=O)C3CCCCC3)cc2C(=O)N([C@H](C)CO)C[C@H]1C,.,.,-,.,.,.
Cn1cc(-c2coc3c(C(=O)Nc4ccccc4)cccc23)cn1,.,-,-,-,.,-
COC(=O)N1C(=O)[C@](c2ccccc2)(C2CCCCC2)N1C(=O)OC,-,-,-,-,-,-
Cc1c(C#N)c(NC(=O)CCl)n(Cc2ccccc2)c1C,-,53,-,-,81,95
C=CC[C@H](CC(=O)N(CCO)Cc1ccccc1)C(=O)NC[C@H](OC(=O)[C@@H](CC=C)Cc1ccc(F)cc1)c1ccccc1,-,59.6,-,-,-,88.6
CC(C)NC(=O)Nc1ccc2c(c1)CC(=O)N([C@@H](C)CO)C[C@H](C)[C@H](CN(C)C(=O)Nc1ccc(C(F)(F)F)cc1)O2,.,.,-,.,.,.
CC1CN(S(=O)(=O)c2ccc(C(=O)Nc3nc(-c4cc5ccccc5o4)cs3)cc2)CC(C)O1 (centres undefined),-,-,-,-,-,87
Cc1cc(N/N=C/c2ccc(O)c(C)c2O)nc(-c2ccccc2O)n1,-,68.9,97.2,-,-,-
C=C1CCC[C@]2(C)C[C@H]3OC(=O)C(CN(C)CC(OC)OC)[C@H]3CC12 (some centres undefined),-,-,63.2,-,-,-
COc1ccc(/C=C2/SC(=S)N(CCC(=O)O)C2=O)cc1,-,-,.,84.5,61.2,-
C[C@@H]1CN([C@@H](C)CO)C(=O)c2cccc(NS(=O)(=O)c3ccc(Cl)cc3)c2O[C@@H]1CN(C)S(=O)(=O)c1ccc(F)cc1,.,.,-,.,.,.
O=C(N/N=C/c1ccc(O)cc1O)c1ccc(NC(=O)C2CCCCC2)cc1,-,62,-,-,67,-
Cc1ccccc1N(C(=O)c1snc(C(N)=O)c1N)C(C(=O)NCc1ccccc1)c1ccc(O)cc1 (centres undefined),-,-,-,-,-,-
CCOc1cccc2sc(NC(=O)CCS(=O)(=O)c3ccccc3)nc12,-,53,87,-,-,-
Cc1ccc(S(=O)(=O)c2nc(S(=O)(=O)c3ccccc3)sc2N2CCN(C)CC2)cc1,-,-,88.0,-,-,-
COc1cccc(/C=N/NC(=O)c2ccc(N3CCCC3=O)cc2)c1,-,-,96,-,-,-
CC1CCN(Cc2c(C(=O)N/N=C/c3ccccc3O)nnn2-c2nonc2N)CC1,-,66,-,-,-,-
